Assay results from PubChem BioAssay AID1578 (Sanford-Burnham Center for Chemical Genomics, 2009).
Out of some 290,000 compounds screened, about 3,000 (1%) were called active. No stated cut-off is given here; in the data, active means inhibition mostly above about 36% (no sharp cut-off); inactive means mostly below about 34%. Only a selection was taken, and actives are over-represented in it overall.

Experiment: inhibition of NOD1-driven NF-kB reporter – cell-based, luminescence, uHTS, primary screen (AID 1578);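 further: HEK-293T reporter cells stimulated with the NOD1 agonist gamma-tri-DAP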
Conditions: NOD1-driven NF-kB luciferase reporter cells, at 4 µM, stronger effect = higher value

SMILES | inhibition
Cc1cc(NC(=O)CSc2nc3ccsc3c(=O)n2CCCC(=O)NCCc2ccccc2)no1 | -20% (inactive)
COC(=O)c1c(NC(=O)C2CCC2)sc(C(=O)N(C)C)c1C | -8.7% (inactive)
Cc1ccsc1/C=N/N1CCOCC1 | -33.4% (inactive)
Oc1ccc2ccccc2c1/C=N/c1nccs1 | -6% (inactive)
O=C(CS(=O)(=O)c1ccccc1)Nc1ncc([N+](=O)[O-])s1 | -39% (inactive)
Cc1ccc(NC2=CC(=O)CC(c3ccc(Cl)cc3)C2)cc1 (centres undefined) | -10.3% (inactive)
CCOc1ccc(/C=C/c2c([N+](=O)[O-])c(=O)n(C)c(=O)n2C)cc1 | -27.7% (inactive)
c1coc(CNc2nc3ccccc3n2CCN2CCOCC2)c1 | 43.1% (active)
Nc1c(-c2ccccc2)c(CSc2nc3ccccc3[nH]2)nn1-c1cccc(Cl)c1 | 79.7% (active)
CN1C(=O)Cc2cc(S(=O)(=O)NCCc3ccc(Cl)cc3)ccc21 | -20.9% (inactive)
CCCC(=O)Nc1ccccc1NC(=O)c1ccc(OCC)cc1 | 2.3% (inactive)
CN(C)c1ccc(NC(=O)c2cnsn2)cc1 | 65.7% (active)
CC(=O)C(C)n1c(CN2CCN(C(=O)c3ccco3)CC2)nc2c1c(=O)n(C)c(=O)n2C (centres undefined) | -0.4% (inactive)
CCCc1nnc(NC(=O)C23CC4CC(CC(C4)C2)C3)s1 | 0.1% (inactive)
CC(=O)c1ccc(NC(=O)c2cnn3ccccc23)cc1 | 63.1% (active)
O=C(c1cc(-c2ccccc2Cl)nc2ccc(Br)cc12)N1CCN(c2ccccn2)CC1 | -7.5% (inactive)
Cc1ccc2c(Cl)c(C(=O)NCc3cccnc3)sc2c1 | 12.2% (inactive)
CCc1ccc(NC(=O)C2CCN(S(=O)(=O)c3ccc4c(c3)NC(=O)C(C)S4)CC2)cc1 (centres undefined) | 30.4% (inactive)
CC1(C)C(C=C(Cl)Cl)C1C(=O)N/N=C/c1ccccc1F (centres undefined) | 80.1% (active)
O=C(Oc1ccc2ccc(=O)oc2c1)C1CCCCC1 | -28.4% (inactive)
COc1cc2c(cc1OC)CN(CC(=O)Nc1ccc(C)c(S(=O)(=O)N3CCOCC3)c1)CC2 | -14.6% (inactive)
Cc1cccc(N=N/C(=C\O)C(=O)c2cccs2)c1 | 27% (inactive)

SMILES | inhibition
O=C1C(Cl)=C(Nc2ccc3cn[nH]c3c2)C(=O)c2ccccc21 | 61.1% (active)
O=C1CC(N(CCc2ccccc2)C(=S)Nc2ccccc2)C(=O)N1c1ccc(Br)cc1 (centres undefined) | -50% (inactive)
COC(=O)c1ccccc1NC(=O)Nc1cc(C)ccn1 | -16.6% (inactive)
CCOC(=O)c1c(NC(=O)CSc2nnc(C)c(=O)[nH]2)sc2c1CCCC2 | 11.2% (inactive)
O=C(c1ccccc1)N1CCC(c2nc(-c3ccc(S(=O)(=O)N4CCOCC4)cc3)no2)CC1 | 18.2% (inactive)
O=C(O)c1ccc(S(=O)(=O)N2CCC(Cc3ccccc3)CC2)cc1 | 2.5% (inactive)
Cc1cccc(/C=C/C(=O)c2ccc(NC3=NCCCS3)cc2)c1 | 32.1% (inactive)
C/C(=N\Nc1ccc(C(=O)O)cc1)c1ccc(Br)cc1 | 5% (inactive)
COc1ccc2cc(/C=C3\SC(=S)NC3=O)c(N3CCOCC3)nc2c1 | 71.4% (active)
COc1ccc(NC(=O)CCC(=O)Nc2nnc(CC(C)C)s2)cc1Cl | -5.8% (inactive)
O=[N+]([O-])c1cc([N+](=O)[O-])c(Oc2c(Cl)cccc2Cl)cc1NN1CCCCC1 | -4.9% (inactive)
O=C(O)CCCCCNCc1ccncc1 | -8% (inactive)
CCc1ccc(N2CC(C(=O)Nc3nc4ccc(S(C)(=O)=O)cc4s3)CC2=O)cc1 (centres undefined) | 0.5% (inactive)
COc1cccc(-c2nnc3sc(C4CCCCC4)nn23)c1 | 96.4% (active)
O=C(Nc1ccncc1)c1cccs1 | 37.2% (inactive)
N#CCSc1nc2ccccc2c(=O)n1CCC(=O)NCCc1ccccc1 | 32.7% (inactive)
O=C(c1ccc(Br)cc1)C(CN1CCOCC1)c1ccccc1 (centres undefined) | 5.4% (inactive)
Cc1ccc(-c2nc(C=Nc3ccccc3)c(O)o2)cc1 | -33.7% (inactive)
Oc1ccc2ccccc2c1N=Nc1nccs1 | 106% (active)
CN1CCN(C(=S)c2ccc(Cl)cc2)CC1 | 1.9% (inactive)
O=C1c2ccc(Oc3ccc([N+](=O)[O-])cc3)cc2C(=O)N1CCO | -16.9% (inactive)
N#Cc1ccccc1NC(=O)COC(=O)c1ccc(F)cc1F | 2.3% (inactive)

SMILES | inhibition
COc1ccc(C(=O)Nc2cc(OC)c(Cl)cc2OC)cc1 | -33.1% (inactive)
COc1ccccc1/C=N/N(C(C)=O)c1nc(-c2ccc(F)cc2)cs1 | 9.4% (inactive)
Oc1nc(Nc2ccccc2)sc1/C=C1\C=Nc2ccccc21 | -13.5% (inactive)
Cc1ccc(/C=C2\C(=O)Nc3ccccc32)o1 | -9.5% (inactive)
COc1ccc(NS(=O)(=O)c2ccc3oc4ccccc4c3c2)cn1 | 56.6% (inactive)
COc1cc2[nH]c(=O)n(CCC(=O)NCc3cccnc3)c(=O)c2cc1OC | -17.4% (inactive)
CCC(=O)Nc1ccc(Cl)c(NC(=O)c2c(OC)cccc2OC)c1 | 7% (inactive)
C[C@@H]1NC(=O)[C@H](CCC(=O)O)NC(=O)c2cc([N+](=O)[O-])cc(F)c2NCCC[C@@H](C(N)=O)NC1=O | -18.8% (inactive)
Brc1ccc(N=Nc2ccc3ccccc3n2)cc1 | 43.4% (active)
CCc1ccc(NC(=O)c2cnn3ccccc23)cc1 | 50.8% (inactive)
CCOC(=O)c1cnc(Nc2nc3ccccc3o2)nc1C | 78.1% (active)
CC(Sc1nnc(N)s1)C(=O)Nc1ccc(N2CCOCC2)cc1 (centres undefined) | -20.5% (inactive)
CN(C)c1c(F)cc(C(=O)NC(=O)NCc2cccnc2)cc1F | -15% (inactive)
COc1ccc2c(CC(=O)Nc3ccccc3N3CCOCC3)coc2c1 | 16.3% (inactive)
c1ccc(-c2ccc(-c3nc(-c4ccncc4)no3)cc2)cc1 | 28.9% (inactive)
Cc1cc(C)n(-c2ccc(C(=O)Nc3ccccn3)cc2)n1 | -30.3% (inactive)
CC1Sc2ccc(S(=O)(=O)N3CCN(c4ccccc4)CC3)cc2NC1=O (centres undefined) | 30.2% (inactive)
O=C(CS(=O)(=O)c1ccccc1)NCc1ccc(Cl)cc1 | -44.4% (inactive)
C[C@]12C=CC(=O)C=C1CC[C@@H]1C2C(O)C[C@@]2(C)C1CC[C@]2(O)C(=O)COC(=O)CCC(=O)NC(CC(=O)O)C(=O)O (some centres undefined) | -8.1% (inactive)
O=C(Cc1ccccc1)NCc1ccc(-n2cccc2)cc1 | 48.6% (active)
